Values joined by “and” are separate entries in the source; they are usually repeats but may differ in a detail not shown here. Identical values can stand only once. Inconclusive results are not listed. A call without a number means that no potency is given here. Active and inactive are the calls of the source. Calls come from the whole dose curve; as a rule, active = well fitted activation curve with a large enough effect in the repeat runs; inconclusive = weak or mixed curves; inactive = flat fitted curve, though single readings scatter.
Experiment: A CellTox Green Cytotoxicity Assay to monitor cytotoxicity in HEK293 cells - 16 hour (AID 1224888); note: nearly all actives have a fitted effect of over 35% in size
Details: CellTox Green fluorescence; series mostly up to 76.8 µM
Source text: National Center for Advancing Translational Sciences [NCATS]
NIH Chemical Genomics Center [NCGC]
U.S. Environmental Protection Agency [EPA]
National Institutes of Environmental Health Sciences [NIEHS]
National Toxicology Program [NTP]
Cell-based models are critical for drug discovery. Determining the natural cytotoxic effects resulting from test compounds is an essential research activity. A CellTox Green Cytotoxicity Assay to monitor cytotoxicity in real time of continues cell culture during 40 hours of the compound treatment was used to screen Tox21 10K library compounds in Hek293 cells. CellTox Green Cytotoxicity Assay is a nonlytic, homogeneous, biofluorescent method to measure cytotoxicity in cell culture after experimental manipulation. The assay system uses a proprietary asymmetric cyanine dye that is excluded from viable cells but preferentially stains the dead cell's DNA. […] Viable cells produce no appreciable increases in fluorescence. Therefore, the fluorescence signal produced by the binding interaction with dead cell DNA is proportional to cytotoxicity.
The mixture of Hek293 cell suspension and reagents were dispensed at 600cells/6 ul/well in 1536-well tissue culture treated black solid bottom plates using a Multidrop dispenser. After the assay plates were incubated at a 37 C/5% CO2 incubator for 5 hours, 23 nL of compounds dissolved in DMSO, positive and negative controls was transferred to the assay plate by a pintool work station. The plates were incubated at 37 C for 40 hours. The fluorescence intensity were measured at 0h, 8h, 16h, 24h, 32h and 40h time points using ViewLux plate reader during compound treatment.
Potency is the fitted concentration of half-maximal effect.

Compound | Potency | activity change
Cn1cnc2ncnc(N)c21 | inactive | 
CC(C)N=C(N)/N=C(\N)Nc1ccc(Cl)cc1 | inactive | 
O=CC1CC1 | inactive | 
Cc1ccc(CCn2c3c(c4cc(Cl)ccc42)CN(C)CC3)cn1 | inactive | 
C=CC(=O)OCCC#N | inactive | 
CCOC(=O)CN | inactive | 
N[C@@H](CSSC[C@H](N)C(=O)O)C(=O)O |  | 14.4% [at 0.29 µM, hits give high values] (inactive)
COC(=O)CC(C)CCC=C(C)C (stereo not given) | inactive | 
Cc1occc1SSc1ccoc1C | inactive | 
CN1CCN(C2Cc3ccccc3Sc3ccc(Cl)cc32)CC1 (stereo not given) | 21.3 µM (active) | 
CCc1c(C(=O)O)c(=O)cnn1-c1ccc(Cl)cc1 | inactive | 
c1ccc(Nc2cccc3ccccc23)cc1 | inactive | 
CCc1c(Br)c(Br)c(Br)c(Br)c1Br | inactive | 
CC(C)CCOCCC(C)C | inactive | 
CCCCCCCCCCCC(=O)N(CC)CC | inactive | 
Cc1c(C)n(Cc2ccccc2)c2ccc(C(=O)OCCN(C)C)cc12 | inactive | 
CCCCN(CCCC)CCC(O)c1cc2c(Cl)cc(Cl)cc2c2cc(C(F)(F)F)ccc12 (stereo not given) | inactive | 
COc1ccccc1OCCNCC(O)COc1cccc2[nH]c3ccccc3c12 (stereo not given) | inactive | 
CCCCOC(=O)C(C)CC (stereo not given) | inactive | 
O=C(Oc1ccccc1)c1cccc(C(=O)Oc2ccccc2)c1 | inactive | 

Compound | Potency | activity change
Brc1ccccn1 | inactive | 
NCCCCCCNCCCCCCN | inactive | 
CCc1ccc(O)c(C(C)(C)C)c1 | inactive | 
CC(COC(=O)c1ccccc1)OC(=O)c1ccccc1 (stereo not given) | inactive | 
CC(C)=CCCC(C)O (stereo not given) | inactive | 
CC(C)(C)c1cc(CCC(=O)NCCCCCCNC(=O)CCc2cc(C(C)(C)C)c(O)c(C(C)(C)C)c2)cc(C(C)(C)C)c1O | inactive | 
CSc1c(Cl)c(Cl)c(Cl)c(Cl)c1Cl | inactive | 
CC(=O)c1ccccc1N | inactive | 
CCCCN(C)C | inactive | 
Cc1cc(=O)[nH]c(=O)[nH]1 | inactive | 
C=C/C=C/C=C/CCCCC |  | -0.0444% [at 15.8 µM, hits give high values] (inactive)
C/C=C/C(=O)C1=C(C)CCCC1(C)C | inactive | 
CC=O | 57.5 µM (active) | 
C#CC(O)CCC (stereo not given) | inactive | 
CCCCCCCCCCCCCc1ccccc1 | inactive | 
OCCCS | inactive | 
CCOC(=O)C1=C(C)NC(C)=C(C(=O)OCC)C1c1ccccc1/C=C/C(=O)OC(C)(C)C | inactive | 
CCCC(C)CCC(C)=O (stereo not given) | inactive | 
CCN=c1cc2oc3cc(NCC)c(C)cc3c(-c3ccccc3C(=O)OCC)c-2cc1C | 10.9 µM (active) and 11 µM (active) | 
O=C(O)CCn1c2c(c3ccccc31)C[C@H](NS(=O)(=O)c1ccc(F)cc1)CC2 | inactive | 

— PubChem BioAssay (Tox21)
